Consider 94 compounds from PubChem BioAssay AID485317 (Broad Institute, 2010).

As usually defined, the inhibition is the drop in the measured response relative to a control, in per cent.

In all, about 290,000 compounds went through this assay and about 11,000 (3.8%) were called active.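 Rule for the calls: active = mean replicate inhibition above about 79%, with every replicate also reaching it (limit read from the data); inconclusive = only one of the two criteria met; inactive = mean below limit and not every replicate reaching it.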 This excerpt belongs to a sample that is enriched for actives.

FAD-linked sulfhydryl oxidase ALR (Homo sapiens), sequence (P55789 whole entry, looked up): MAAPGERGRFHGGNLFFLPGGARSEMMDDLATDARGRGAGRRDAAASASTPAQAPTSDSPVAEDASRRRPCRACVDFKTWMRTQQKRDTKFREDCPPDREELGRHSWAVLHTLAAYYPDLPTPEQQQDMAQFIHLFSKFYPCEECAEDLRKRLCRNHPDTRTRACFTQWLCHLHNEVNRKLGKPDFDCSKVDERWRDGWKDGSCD

This assay concerns the target FAD-linked sulfhydryl oxidase ALR (Homo sapiens) (UniProt P55789). The assay can be described thus: ALR-catalysed DTT oxidation blockers – biochemical, H2O2 detection, HRP-luminol luminescence, single point, primary screen (AID 485317). As to conditions: purified ALR, hits give high values, concentration not given here.
Consider `COC(=O)c1nc(NC(=O)c2ccc(Cl)cc2)n[nH]1`, for which the inhibition was -3.46% (inactive).

In the case of `Cn1c(N)c(C(=O)COC(=O)/C=C/c2cccc(C(F)(F)F)c2)c(=O)n(C)c1=O`, the inhibition is -1.31% (inactive).

In the case of `COC(=O)c1c(-c2ccsc2)oc2ccc(-c3cc(OC)c(OC)c(OC)c3)cc12`, the inhibition is -1.82% (inactive).

Consider `CCOC(=O)N1CCN(C(=O)c2ccccc2SCC(=O)NCC2CCCCC2)CC1`, for which the inhibition is -0.603% (inactive).

As to `COc1ccc(CN2CCN(C(=O)c3cc(C4CC4)nn3-c3ccccc3)CC2)cc1F`, the inhibition is -3.02% (inactive).

On to `COC(=O)c1ccc(C(NC(=O)OCc2ccccc2)/C(C)=C/[C@@H](C)C(=O)NCc2ccc(OC)c(OC)c2)cc1` (some centres undefined), for which the inhibition was -2.17% (inactive).

In the case of `C=CCn1c(SCc2csc(C)n2)nc2scc(-c3ccc(C)o3)c2c1=O`, the inhibition is 16.6% (inactive).

`COc1ccc(-c2nc(SCC(=O)N3CCCC3)n[nH]2)cc1`: the inhibition was -0.237% (inactive).

For `Cc1cccc(N2C(=O)SC(SC(=Nc3ccccc3)Nc3ccccc3)C2=O)c1` (centres undefined), the inhibition was 0.802% (inactive).

Take `Cc1ccc(C)c(C(=O)COC(=O)Cn2[nH]c(=O)c3ccccc3c2=O)c1`: the inhibition is -2.55% (inactive).

As for `Cn1c(CC(=O)NNC(=O)c2ccccc2F)nc2ccccc21`, the inhibition is -4.08% (inactive).

On to `O=C(NCC(c1cccs1)N1CCOCC1)c1cc(Cl)ccc1[N+](=O)[O-]` (centres undefined), for which the inhibition was -35.8% (inactive).

Consider `COc1cc(-c2c(-c3ccc4c(c3)OCO4)noc2C)ccc1F`, for which the inhibition is 3.17% (inactive).

`O=C(Nc1ccccc1N1CCCCC1)c1ccc2nccnc2c1`: the inhibition is -6.64% (inactive).

Turning to `COc1cccc(N2CCN(C(=O)C3CCCN(S(=O)(=O)c4cnc[nH]4)C3)CC2)c1` (centres undefined), the inhibition is 98.9% (active).

For the compound `CCOc1ccc(/C=N/NC(=O)CSc2ccccn2)cc1O`, the inhibition is 98.9% (active).

`CC1CCN(C2=NC(=O)/C(=C/c3cn[nH]c3-c3ccccc3)S2)CC1`: the inhibition is 28.2% (inactive).

For `N#C/C(=C\c1ccc(-c2cccc([N+](=O)[O-])c2)o1)C(=O)NCCN1CCOCC1`, the inhibition was -9.22% (inactive).

As for `O=C1CN(C(=O)COc2c(Cl)cccc2Cl)c2ccccc2N1`, the inhibition was -8.36% (inactive).

Regarding `Cc1ccc(CNS(=O)(=O)CCNC(=O)c2ccccc2)cc1`, the inhibition was 0.449% (inactive).

For the compound `O=C(NCc1ccccc1Cl)C(=O)NCC1CCCN1S(=O)(=O)c1cccs1` (centres undefined), the inhibition was -7.66% (inactive).

As to `COc1ccc(C(O)(C2CCCCC2)C(CN2CCCC2)c2ccccc2)cc1` (centres undefined), the inhibition was -2.71% (inactive).

For the compound `Cc1cc(C(=O)COC(=O)CNC(=O)c2ccc(F)cc2)c(C)n1Cc1ccco1`, the inhibition is -2.4% (inactive).

Take `COc1ccc(-c2csc(Nc3ccc(O)cc3)n2)cc1`: the inhibition is 74.3% (inactive).

As for `S=C(NN=C1CCN(Cc2ccccc2)CC1)NC1CCCCC1`, the inhibition is 94.2% (active).

For `Cc1ccc(/C=N/NC(=O)CSc2nc3ccccc3o2)cc1`, the inhibition was -3.09% (inactive).

Regarding `CCCCNC(=O)Cn1nc(C)c(S(=O)(=O)N2CCOCC2)c1C`, the inhibition was 3.23% (inactive).

With `COc1ccc2c(CC(=O)NNC(=O)c3ccccc3F)coc2c1`, the inhibition is -9.32% (inactive).

On to `CC(C)CC1NC(=O)c2cc(Cl)ccc2-n2c1nc1ccccc1c2=O` (centres undefined), for which the inhibition was -5.03% (inactive).

On to `O=C(NCc1ccccc1)c1ccc(CNc2c(N3CCCC3)c(=O)c2=O)cc1`, for which the inhibition was -1.76% (inactive).

Regarding `COc1ccc(C(=O)NC(=S)NNC(=O)c2c(-c3ccccc3)noc2C)cc1`, the inhibition was 99.2% (active).

Regarding `CCc1ccc(NC(=O)CN2C(=O)CSC2=O)cc1`, the inhibition is 96% (active).

As for `COc1ccc(CNC(=O)/C(C#N)=C/c2cccc(OC)c2OC)cc1`, the inhibition was 12.6% (inactive).

Take `CCn1c(CNc2ccc(OC)cc2)nnc1SCC(=O)c1ccc(OC)cc1`: the inhibition was 98.6% (active).

On to `COc1cccc(CNC(=O)CN2C(=O)NC(Cc3ccccc3)(c3ccccc3)C2=O)c1` (centres undefined), for which the inhibition was -2.85% (inactive).

Turning to `Cc1ccc(S(=O)(=O)N2CCCCC2)cc1NC(=O)CCNC(=O)c1ccccc1`, the inhibition is -5.33% (inactive).

With `CCCc1cc(-c2n[nH]c(=S)n2CC)c2ccccc2n1`, the inhibition was -9.51% (inactive).

In the case of `COc1cccc(NC(=O)CCc2nnc3ccc(N4CCC(C)CC4)nn23)c1`, the inhibition is -1.49% (inactive).

As for `COc1ccc(NS(=O)(=O)c2ccc(NC(C)=O)cc2)cc1OC`, the inhibition was -18.8% (inactive).

With `Cc1nnc(SCC(=O)N2CCN(c3ccccc3)CC2)n1-c1ccccc1`, the inhibition was 46.1% (inactive).

`Cc1ccc(NC(=O)C(C)Sc2nnc(C3CC3)n2C2CC2)cc1S(=O)(=O)N1CCOCC1` (centres undefined): the inhibition was 96.1% (active).

Take `CN(C)/C=C1/C(=O)Nc2ccccc21`: the inhibition was 98.8% (active).

Take `O=c1cc(CO)oc(C(Nc2cccc(C(F)(F)F)c2)c2ccccn2)c1O` (centres undefined): the inhibition was 52.2% (inactive).

Turning to `Cc1ccc(OCC(=O)Nc2ccccc2C(=O)NC2CC2)cc1`, the inhibition was -2.04% (inactive).

On to `COc1ccc(Oc2cn[nH]c2-c2ccc(OC)cc2O)cc1`, for which the inhibition is 97.1% (active).

For the compound `Cc1ccc(OCc2cc(C(=O)N(C)CCn3ccnc3C)no2)cc1C`, the inhibition was -0.532% (inactive).

`CCc1cc(-c2n[nH]c(=S)n2CC(C)C)cs1`: the inhibition was 94.7% (active).

Take `Cc1ccc(C(=O)Oc2coc(CSc3nnc(NC(=O)c4cccs4)s3)cc2=O)cc1C`: the inhibition is 0.72% (inactive).

For the compound `COc1cc(OC)cc(-c2c(-c3ccc(F)cc3)c3cc(-c4ccc5cc[nH]c5c4)ccc3n2C)c1`, the inhibition is 0.122% (inactive).

For the compound `COC(=O)c1c(NC(=O)CCCC(=O)O)sc2c1CCCCC2`, the inhibition is -5.42% (inactive).

On to `Oc1c(C(c2cccs2)N2CCN(c3ccc(F)cc3)CC2)sc2ncnn12` (centres undefined), for which the inhibition is 95.5% (active).

For `CN(c1ccccc1)c1ccc(/C=c2\s/c(=C(/C#N)C(=O)C(C)(C)C)n(Cc3ccco3)c2=O)cc1`, the inhibition is -25.2% (inactive).

`COc1ccc(/C=N/NC(=O)c2cccc(C(F)(F)F)c2)cc1`: the inhibition is -3.29% (inactive).

With `O=C(COC(=O)c1cc(=O)[nH]c2ccccc12)NCc1cccc(Cl)c1`, the inhibition is 1.99% (inactive).

Turning to `OCc1ccc(-c2ccccc2)c(-c2ccccc2)c1`, the inhibition was -3.81% (inactive).

For the compound `CSCCC(NC(=O)COc1ccccc1)C(=O)N(C)CC(=O)Nc1ccc(C)cc1` (centres undefined), the inhibition is -1.79% (inactive).

For the compound `O=C(C1=C(O)C(=O)N(c2ncccn2)C1c1cccs1)c1ccco1` (centres undefined), the inhibition was 21.9% (inactive).

In the case of `CC1(C)CC(=O)c2ccc(O)cc2O1`, the inhibition is 0.168% (inactive).

On to `CCNC(=O)c1cccc(NC(=O)C2CC(=O)N(CCc3ccccc3)C2)c1` (centres undefined), for which the inhibition is -0.0795% (inactive).

`CCOC(=O)Cc1csc(NC(=O)CSc2nc(C)cc(=O)[nH]2)n1`: the inhibition was 98.7% (active).

Consider `CCN(CC(=O)NCc1cccs1)C(=O)c1ccc(OC)c(S(=O)(=O)N2CCOCC2)c1`, for which the inhibition is -4.54% (inactive).

As to `CCOC(=O)/C=C/c1ccc(C(F)(F)F)cc1S(=O)(=O)NC(C)(C)C`, the inhibition was 20.8% (inactive).

Regarding `Cn1cccc1C(=O)OCC(=O)c1ccc(Br)s1`, the inhibition was 0.737% (inactive).

Regarding `CCc1ccc(NC2Nc3cc(C)nn3S2)cc1` (centres undefined), the inhibition was 97.5% (active).

`O=C(CCNC(=O)c1ccc(Br)cc1)Nc1cccc(S(=O)(=O)N2CCCCC2)c1`: the inhibition is -14.1% (inactive).

For the compound `O=C(NCC1CCCO1)c1cc2c([nH]c3ccccc32)c(-c2ccc(F)cc2)n1` (centres undefined), the inhibition was 96.9% (active).

On to `O=C(NCC1(N2CCCCC2)CCCCC1)c1ccc(NS(=O)(=O)c2ccc(F)cc2)cc1`, for which the inhibition was 7.5% (inactive).

Turning to `COc1ccc2[nH]c(=S)cc(C)c2c1`, the inhibition is -27.6% (inactive).

As for `C(=C\c1ccccc1)/CSc1nnc(-c2cccnc2)n1Cc1ccco1`, the inhibition is 87.9% (active).

For `CN(CC(=O)NNC(=O)CNC(=O)c1ccccc1Cl)S(=O)(=O)c1ccc(Cl)cc1`, the inhibition was -3.96% (inactive).

For `Cc1sc2ncnc(N3CCC(C(=O)Nc4nc5ccc(Cl)cc5s4)CC3)c2c1C`, the inhibition was -1.15% (inactive).

As to `CC1CCC(NC(=O)CNC(=O)c2ccc3ccccc3c2)CC1` (centres undefined), the inhibition is -7.47% (inactive).

Consider `CCOC(=O)c1ccc(NC2Nc3cc(C)nn3S2)cc1` (centres undefined), for which the inhibition was -10.5% (inactive).

For `CCC(C)c1ccccc1N1CC(C(=O)N2CCN(S(=O)(=O)c3ccc(F)cc3)CC2)CC1=O` (centres undefined), the inhibition is 1.3% (inactive).

Turning to `Cc1ccc(-c2csc(NC(=O)c3cnccn3)n2)cc1C`, the inhibition is -0.38% (inactive).

With `COc1ccc(NS(=O)(=O)c2ccc(F)cc2F)cn1`, the inhibition was -5.33% (inactive).

As for `C=CC[C@H](CC(=O)NCCO)C(=O)N[C@@H](COC(=O)[C@@H](CC=C)Cc1ccc(F)cc1)Cc1c[nH]c2ccccc12`, the inhibition is 6.65% (inactive).

With `Cc1ccccc1-c1n[nH]c(=S)n1C`, the inhibition is 93.4% (active).

Regarding `O=c1[nH]c(/C=C/c2cccc(Br)c2)nc2ccccc12`, the inhibition was -2.23% (inactive).

For the compound `C=CCC1=C/C(=C\c2c(N)n3nc(CC(=O)N4CCOCC4)sc3nc2=O)C=C(OC)C1=O`, the inhibition was 54.3% (inactive).

Take `O=C(c1cc2ccccc2o1)N1CCN(S(=O)(=O)c2ccc(Cl)s2)CC1`: the inhibition was -0.962% (inactive).

For `COc1ccc(/C=C(\C#N)C(=O)OCC(=O)N(C)C2CCS(=O)(=O)C2)cc1` (centres undefined), the inhibition is 5.52% (inactive).

As to `Cc1ccc(N=Nc2c(C)[nH]n(-c3ccccc3)c2=O)cc1`, the inhibition was -12.7% (inactive).

Consider `O=C(/C=C\c1cn(-c2ccccc2)nc1-c1cccs1)N1CCOCC1`, for which the inhibition is -5.03% (inactive).

On to `Cc1ccc(S(=O)(=O)N2CCN(C(=O)Cn3c(=O)cnc4ccccc43)CC2)c(C)c1`, for which the inhibition was -23.6% (inactive).

For `CN(CC(=O)NC1CCCCC1)S(=O)(=O)c1ccc(Br)s1`, the inhibition was -15% (inactive).

Take `CCN(CCCNC(=O)c1ccc2c(c1)NC(=O)CN2C)c1cccc(C)c1`: the inhibition is 94.3% (active).

As to `O=C(Cn1cnc2c(OCc3ccccc3)ncnc21)NCCCn1ccnc1`, the inhibition is -1.71% (inactive).

For `CCN(CC(=O)Nc1c(F)cccc1F)C(=O)C1CCC1`, the inhibition was -1.96% (inactive).

For the compound `CCCCn1c(N)c(N(CC(C)C)C(=O)c2cnc(C)cn2)c(=O)[nH]c1=O`, the inhibition is -2.15% (inactive).

For `CSc1nc(C)cc(SC(C(C)=O)C(=O)Nc2ccccc2)n1` (centres undefined), the inhibition is 92.7% (active).

In the case of `Cc1ccc(S(=O)(=O)N2CCN(C(=O)COC(=O)CNC(=O)c3ccc(C(C)(C)C)cc3)CC2)c(C)c1`, the inhibition is -8.74% (inactive).

As for `COCCNC(=O)CN1C(=O)CSc2ncccc21`, the inhibition is 95.3% (active).

Consider `O=C(Nc1ccc2c(c1)OCCO2)C1CCCN(c2ncccn2)C1` (centres undefined), for which the inhibition was -3.09% (inactive).
